# Data from PubChem BioAssay (NCATS).
# Inconclusive results are not listed. Active and inactive are the calls of the source. Unless noted, calls follow the shape of the dose curve; as a rule, active = well fitted curve in the direction sought with a large enough effect; inconclusive = small, poorly fitted or top-dose-only effect, or another doubt; inactive = no such curve, though single readings can be large; an effect the other way counts as inactive or inconclusive.
# Experiments:
# [1] = qHTS for Inhibitors of Ubiquitin-specific Protease USP2a Using CHOP2 as the Reporter: K633 Counterscreen (AID 652168); also: % of control where 0% means no effect
# In short: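 Cell-free interference counterscreen without USP2a: compounds pinned into enzyme-free buffer (20 mM Tris pH 8, 2 mM beta-mercaptoethanol, 0.05% Chaps), then DiUb K48-4IQF substrate added (100 nM stock); fluorescence read kinetically, Ex 525/Em 598.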
# [2] = qHTS for Inhibitors of Ubiquitin-specific Protease USP2a Using CHOP2 as the Reporter: Cytotox Assay (AID 652170); also: potency is read from the fitted curve at half-maximal effect; nearly all actives have a fitted effect of over 70% in size
# In short: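 HCT116 human colon cancer cells, 600 per well in DMEM with 10% FBS, exposed to compounds for 72 hr at 37 deg C. ATP measured by CellTiter-Glo luminescence, normalized to DMSO cells and no-cell background.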
# [3] = biological target: Calcium and integrin-binding protein 1 (Homo sapiens) (UniProt Q99828); assay: Primary qHTS for Identification of Calcium Integrin Binding Protein 1 (CIB1) Competitor (AID 1508620);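 also: GST tagged CIB1 binding a fluorescein labelled alphaIIb integrin peptide tracer; top concentration of the series differs between compounds; % is scaled to controls: 0 for no effect and ±100 for the full control effect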
# Calcium and integrin-binding protein 1 (Homo sapiens), sequence (Q99828 whole entry, looked up): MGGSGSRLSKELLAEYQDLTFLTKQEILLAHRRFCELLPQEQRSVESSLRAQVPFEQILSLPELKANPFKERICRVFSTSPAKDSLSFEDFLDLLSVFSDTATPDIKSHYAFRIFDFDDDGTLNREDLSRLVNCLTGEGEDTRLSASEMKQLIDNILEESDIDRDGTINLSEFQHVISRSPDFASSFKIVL
# In short: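 CIB1-GST (1 uM final) and compound incubated 15 min at room temperature before adding FITC-alphaIIb peptide tracer (100 nM final). Competition for binding read by fluorescence polarization (ex 480, em 540) after another 15 min at room temperature.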
# [4] = Primary qHTS for inhibitors of nuclear receptor binding SET domain protein 2 (NSD2) in an isogenic RCH-ACV NSD2 p.E1099K mutant (9B) (AID 1645876); also: potency is read from the fitted curve at half-maximal effect; nearly all actives have a fitted effect of over 70% in size
# [5] = Primary qHTS for inhibitors of nuclear receptor binding SET domain protein 2 (NSD2) in an RCH-ACV wild type WT cells (2C) (AID 1645877); also: potency is read from the fitted curve at half-maximal effect; nearly all actives have a fitted effect of over 70% in size
# [6] = biological target: Glutathione peroxidase 1 (Homo sapiens) (UniProt P07203); assay: Primary qHTS Assay for Inhibitors of Recombinant Selenoprotein Glutathione Peroxidase 1 (GPX1) (AID 1845191); also: nearly all actives have a fitted effect of over 65% in size
# In short: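 10 nM GPX1 + cpd, 30 min RT; start w/ 1 mM GSH, 0.5 mM cumene hydroperoxide, 0.5 mM NADPH, 100 nM GR, 0.01% BSA; buffer 50 mM Tris-HCl pH 7.5, 2 mM EDTA, 150 mM NaCl; Fl 340/450, 0 & 15 min.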
# [7] = qHTS drug screen for cell cycle checkpoint inhibitors in PARPi-resistant BRCA-mutant ovarian cancer cell lines. (AID 1963452; calls by dose curve); conditions: PEO1/OlaR viability, CellTiter-Glo luminescence, 96 h, stronger effect = lower value
# In short: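 PEO1, PEO4 and PEO1/OlaR ovarian cancer cells, 600 per well, exposed 96 h at 37C to a dilution series. Viability read by CellTiter-Glo luminescence, normalized to DMSO and empty wells; activity summarized as Z-AUC.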
# [8] = Confirmatory qHTS for small molecule stabilizers of the endoplasmic reticulum resident proteome: Secreted ER Calcium Modulated Protein (SERCaMP) assay (AID 1508628); also: potency is read from the fitted curve at half-maximal effect; nearly all actives have a fitted effect of over 40% in size
# In short: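 We seeded SH-SY5Y-GLuc-SERCaMP cells, added compounds (three concentrations in the primary run, eleven up to 76.6 uM in confirmation), incubated 16 h, depleted ER calcium with thapsigargin, and read luciferase 4 h later.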
# [9] = NCATS anti-infectives library activity on HEK293 viability as a counter-qHTS vs the C. elegans viability qHTS (AID 1745854);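 also: HEK293 cells exposed to compounds for 24 hr before the viability read; % is scaled to controls: 0 for no effect and ±100 for the full control effect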
# In short: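 Cytotoxicity in human HEK293 cells is measured by ATP-dependent CellTiter-Glo luminescence following a 24 hr incubation with titrated library compounds at 37C. Top final concentration is 41.7 uM.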
# [10] = biological target: Lysosomal acid glucosylceramidase (Homo sapiens) (UniProt P04062); assay: Glucocerebrosidase-p2 (AID 348; in the data active = potency below about 10 µM; also: potency is read from the fitted curve at half-maximal effect); conditions: purified GBA, blue fluorogenic substrate, 40 min
# Lysosomal acid glucosylceramidase (Homo sapiens), sequence (P04062 whole entry, looked up): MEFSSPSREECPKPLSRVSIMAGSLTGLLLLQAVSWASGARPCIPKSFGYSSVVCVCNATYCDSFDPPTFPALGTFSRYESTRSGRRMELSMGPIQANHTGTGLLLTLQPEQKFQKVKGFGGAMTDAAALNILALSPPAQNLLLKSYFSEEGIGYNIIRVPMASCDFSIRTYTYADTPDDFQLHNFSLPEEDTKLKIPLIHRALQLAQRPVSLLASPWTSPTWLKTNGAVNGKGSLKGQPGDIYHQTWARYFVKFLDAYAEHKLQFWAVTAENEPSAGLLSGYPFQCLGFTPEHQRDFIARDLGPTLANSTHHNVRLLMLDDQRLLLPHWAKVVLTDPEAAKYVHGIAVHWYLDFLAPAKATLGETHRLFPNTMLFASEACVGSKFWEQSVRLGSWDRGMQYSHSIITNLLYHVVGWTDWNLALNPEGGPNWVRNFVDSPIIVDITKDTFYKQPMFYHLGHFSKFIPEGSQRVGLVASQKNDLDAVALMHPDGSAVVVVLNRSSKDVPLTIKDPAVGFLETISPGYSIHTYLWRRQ
# In short: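 Compounds titrated from 0.6 nM upwards against 0.2 nM enzyme in pH 5.9 citric acid/KH2PO4, taurocholate, tween-20; blue fluorogenic substrate 80 uM, 40 min room temperature, stopped and read Ex 365/Em 440 for AC50.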
# [11] = AP1 Signaling Pathway (AID 357; active = well fitted curve in either direction with a large enough effect, not every such curve was filed as active;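 also: ME-180 reporter cells stimulated with EGF at its EC50 level; % is scaled to controls: 0 for no effect and ±100 for the full control effect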); conditions: ME-180 AP-1-bla reporter, EGF-induced, beta-lactamase ratio, 5 h; at 7.69 µM (top of the series) unless noted
# In short: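 Beta-lactamase reporter under AP-1 response element, ME-180 background. Stimulus: EC50 EGF. Compound exposure 5 h, 37 °C. Detection: CCF4, 2.5 h RT, 460/530 nm. Values: AC50 from titration.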
# [12] = biological target: Cytochrome P450 1A2 (Homo sapiens) (UniProt P05177); assay: p450-cyp1a2 (AID 410; calls by dose curve; also: potency is read from the fitted curve at half-maximal effect)
# Cytochrome P450 1A2 (Homo sapiens), sequence (P05177 whole entry, looked up): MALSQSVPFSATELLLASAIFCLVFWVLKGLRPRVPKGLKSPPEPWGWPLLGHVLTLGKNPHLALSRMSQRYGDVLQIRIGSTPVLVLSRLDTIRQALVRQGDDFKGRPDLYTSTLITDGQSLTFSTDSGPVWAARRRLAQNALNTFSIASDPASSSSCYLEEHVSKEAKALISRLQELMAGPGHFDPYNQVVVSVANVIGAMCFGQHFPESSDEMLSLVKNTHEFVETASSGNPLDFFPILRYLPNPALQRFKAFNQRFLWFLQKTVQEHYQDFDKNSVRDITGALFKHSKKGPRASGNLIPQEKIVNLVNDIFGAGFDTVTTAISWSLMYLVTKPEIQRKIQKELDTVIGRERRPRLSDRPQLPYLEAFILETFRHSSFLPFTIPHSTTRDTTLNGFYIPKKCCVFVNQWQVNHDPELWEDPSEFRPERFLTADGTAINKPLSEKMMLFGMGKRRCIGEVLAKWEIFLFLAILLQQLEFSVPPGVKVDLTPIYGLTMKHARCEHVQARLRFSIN
# In short: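 Inhibition was calculated relative to 57 uM furafylline (full inhibition). The reaction used human CYP1A2 at 20nM with Luciferin-ME at its Km, 100uM, driven by an NADPH-regenerating system for 60 min at room temperature.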
# [13] = NFAT Signaling Pathway (AID 444; active = well fitted curve in either direction with a large enough effect, not every such curve was filed as active;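 also: carbachol stimulus at about its EC50 of 1 µM final; % is scaled to controls: 0 for no effect and ±100 for the full control effect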); conditions: Jurkat NFAT-bla M1, carbachol, beta-lactamase ratio, 5 h; at 7.69 µM (top of the series) unless noted
# In short: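 Read-out: CCF4 FRET ratio (460 nm/530 nm) after 1 h RT dye loading, used for %activity and AC50 from titration series. Cells: Jurkat NFAT-β-lactamase/M1 line, treated with compound plus 1 uM carbachol for 5 h, 37 °C.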
# [14] = Stat Signaling Pathway (AID 446; active = well fitted curve in either direction with a large enough effect, not every such curve was filed as active); conditions: ME-180 (cervical carcinoma) SIE beta-lactamase reporter, IL-6 stimulated, 5 h; at 7.69 µM (top of the series) unless noted
# In short: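 IL-6/STAT signaling read in ME-180 cells via an SIE beta-lactamase reporter. Stimulus was 40 pM IL-6 (its AC50) for 5 hrs, so both activation and inhibition register.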
# [15] = biological target: Glucocorticoid receptor (Homo sapiens) (UniProt P04150); assay: GR-GFP Redistribution (AID 450;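 active = compounds whose dose series gives a full or clear partial fitted curve of increased nuclear translocation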; also: potency is read from the fitted curve at half-maximal effect); conditions: U2OS GR-GFP nuclear translocation, laser cytometry, 2 h
# Glucocorticoid receptor (Homo sapiens), sequence (P04150 whole entry, looked up, the tested form may be a part): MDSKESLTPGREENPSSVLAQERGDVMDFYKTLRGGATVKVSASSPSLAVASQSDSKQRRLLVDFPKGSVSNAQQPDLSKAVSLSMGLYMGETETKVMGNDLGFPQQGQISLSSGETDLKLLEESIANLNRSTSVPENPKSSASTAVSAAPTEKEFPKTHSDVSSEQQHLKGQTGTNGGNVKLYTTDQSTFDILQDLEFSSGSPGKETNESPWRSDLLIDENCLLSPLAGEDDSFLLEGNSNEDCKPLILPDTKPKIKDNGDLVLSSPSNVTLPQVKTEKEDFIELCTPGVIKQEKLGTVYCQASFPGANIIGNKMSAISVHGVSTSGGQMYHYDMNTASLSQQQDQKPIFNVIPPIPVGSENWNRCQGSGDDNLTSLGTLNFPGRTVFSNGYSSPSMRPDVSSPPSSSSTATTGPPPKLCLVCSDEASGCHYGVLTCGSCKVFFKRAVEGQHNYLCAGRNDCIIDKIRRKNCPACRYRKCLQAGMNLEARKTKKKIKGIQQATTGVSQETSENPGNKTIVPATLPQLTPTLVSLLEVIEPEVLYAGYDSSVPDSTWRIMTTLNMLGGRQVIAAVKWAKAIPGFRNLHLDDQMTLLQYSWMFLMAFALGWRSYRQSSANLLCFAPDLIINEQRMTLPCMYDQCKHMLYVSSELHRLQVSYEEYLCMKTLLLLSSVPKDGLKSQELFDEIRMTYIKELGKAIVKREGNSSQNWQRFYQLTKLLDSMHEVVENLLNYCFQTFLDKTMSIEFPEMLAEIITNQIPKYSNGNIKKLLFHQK
# [16] = biological target: Glucocorticoid receptor (Homo sapiens) (UniProt P04150); assay: GR-EFC Redistribution (AID 451; calls by dose curve; also: potency is read from the fitted curve at half-maximal effect); conditions: CHO-K1 GR-EFC translocation, beta-gal luminescence, 2 h
# In short: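 Translocation of GR-ED fusion to nuclear EA restores b-gal, read by luminescence after 1 h room-temperature detection. Engineered CHO-K1 biosensor cells, 1,000/well, exposed 2 h at 37 C to titrations up to 46 uM final.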
# [17] = biological target: Mitogen-activated protein kinase 10 (Mus musculus) (UniProt Q61831); assay: JNK3 AlphaScreen Assay (AID 530; active = well fitted curve in either direction with a large enough effect, not every such curve was filed as active)
# In short: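 Room-temperature AlphaScreen kinase assay; pre-activated HepG2 lysate as JNK3 source, biotin-GST-cJun(1-79) substrate, 10 uM ATP, compound 15 min preincubation.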
# [18] = biological target: 3',5'-cyclic-AMP phosphodiesterase 4B (Homo sapiens) (UniProt Q07343); assay: qHTS Assay for Inhibitors of PDE-IV (AID 607; active = well fitted activation curve with a large enough effect in the main read-out, with a control signal flat, not every such curve was filed as active; also: % of control where 0% means no effect)
# In short: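 Live HEK293 cells with a modified cyclic nucleotide-gated (CNG) channel report intracellular cAMP via membrane-potential dye fluorescence (ex 535/em 590 nm). Endogenous PDE-IV was targeted. Compounds were tested at up to 22.9 uM final; RO 20-1724 100 uM served as control.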
# [19] = biological target: Cytochrome P450 3A4 (Homo sapiens) (UniProt P08684); assay: qHTS Assay for Activators of Cytochrome P450 3A4 (AID 885); also: nearly all actives have a fitted effect of over 65% in size
# In short: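 Quantitative HTS format: compounds preincubated with 20nM human CYP3A4 and Luciferin-PPXE substrate at KM, reaction started by NADPH regeneration, stopped after 60 min, luciferase luminescence read 20 min later.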
# [20] = biological target: Cytochrome P450 2C19 (Homo sapiens) (UniProt P33261); assay: qHTS Assay for Inhibitors and Substrates of Cytochrome P450 2C19 (AID 899); also: potency is read from the fitted curve at half-maximal effect; nearly all actives have a fitted effect of over 60% in size
# Cytochrome P450 2C19 (Homo sapiens), sequence (P33261 whole entry, looked up): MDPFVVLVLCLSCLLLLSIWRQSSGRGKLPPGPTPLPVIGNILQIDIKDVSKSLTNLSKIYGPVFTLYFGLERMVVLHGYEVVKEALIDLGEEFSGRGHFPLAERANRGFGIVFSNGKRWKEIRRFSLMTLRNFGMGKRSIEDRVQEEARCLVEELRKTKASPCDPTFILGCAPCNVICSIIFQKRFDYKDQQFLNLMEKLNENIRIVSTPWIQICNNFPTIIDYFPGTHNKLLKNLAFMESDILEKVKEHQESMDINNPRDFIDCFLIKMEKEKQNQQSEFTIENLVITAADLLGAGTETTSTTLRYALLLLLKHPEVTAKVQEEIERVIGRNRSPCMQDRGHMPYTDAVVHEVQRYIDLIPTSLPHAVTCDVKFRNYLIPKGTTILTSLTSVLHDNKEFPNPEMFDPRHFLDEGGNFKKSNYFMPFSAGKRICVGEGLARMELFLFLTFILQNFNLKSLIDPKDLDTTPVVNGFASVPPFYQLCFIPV
# In short: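 Reactions contain 5nM enzyme, 10uM Luciferin-H EGE (KM) and 50mM KPO4; compound preincubates 10 min at 37C, NADPH regeneration starts turnover for 60 min. Luminescence after detection reagent gives activity.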
# [21] = qHTS Assay for Lipid Storage Modulators (AID 1519; calls by dose curve); conditions: Drosophila S3 cells, BODIPY lipid droplet/cell ratio, laser cytometry, cells loaded with oleic acid
# In short: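 Cells seeded at 5,000 per well were treated with compounds over a concentration series and loaded with oleic acid (400 uM, as added). Lipid droplet fluorescence (488 nm excitation, 500-530 nm channel) was read by laser-scanning cytometry and normalized to 20 uM Triacsin C.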
# [22] = biological target: Dual specificity protein kinase CLK4 (Homo sapiens) (UniProt Q9HAZ1); assay: qHTS Assay for Inhibitors of CDC-like Kinase 4 (Kinase-Glo Assay) (AID 1770); also: potency is read from the fitted curve at half-maximal effect; nearly all actives have a fitted effect of over 65% in size
# Dual specificity protein kinase CLK4 (Homo sapiens), sequence (Q9HAZ1 whole entry, looked up): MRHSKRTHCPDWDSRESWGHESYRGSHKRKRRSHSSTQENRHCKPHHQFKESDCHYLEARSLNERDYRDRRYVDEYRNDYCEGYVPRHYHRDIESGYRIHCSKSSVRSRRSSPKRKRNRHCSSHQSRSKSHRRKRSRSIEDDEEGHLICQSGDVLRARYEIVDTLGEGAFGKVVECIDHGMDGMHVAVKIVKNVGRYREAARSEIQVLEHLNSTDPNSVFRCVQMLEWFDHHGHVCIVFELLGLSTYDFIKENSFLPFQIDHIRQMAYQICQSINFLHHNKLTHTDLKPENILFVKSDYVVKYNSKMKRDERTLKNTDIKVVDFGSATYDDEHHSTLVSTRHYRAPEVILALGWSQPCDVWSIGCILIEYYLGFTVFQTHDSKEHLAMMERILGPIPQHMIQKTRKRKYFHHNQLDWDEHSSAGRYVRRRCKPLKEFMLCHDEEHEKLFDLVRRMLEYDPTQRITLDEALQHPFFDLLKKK
# In short: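 Inhibition was judged from remaining ATP, measured by Ultra-Glo luciferase bioluminescence after Clk4 (25 nM) had acted on RS peptide at 1 uM ATP for 4.5 hours, room temperature.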
# [23] = biological target: Dual specificity protein kinase CLK4 (Homo sapiens) (UniProt Q9HAZ1); assay: qHTS Assay for Inhibitors of CDC-like Kinase 4 (ADP-FP Assay) (AID 1795); also: potency is read from the fitted curve at half-maximal effect; nearly all actives have a fitted effect of over 60% in size
# In short: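 Inhibition of ADP formation by 6.25 nM Clk4 is measured using 1 uM ATP and 100 uM RS repeat peptide over one hour. Produced ADP displaces a fluorescent tracer from antibody, lowering polarization.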
# [24] = biological target: Ubiquitin carboxyl-terminal hydrolase 1 (Homo sapiens) (UniProt O94782); assay: Inhibitors of USP1/UAF1: Pilot qHTS (AID 504865);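 also: rhodamine fluorescence freed from ubiquitin-rhodamine substrate followed over time; top concentration of the series differs between compounds; % is scaled to controls: 0 for no effect and ±100 for the full control effect; nearly all actives have a fitted effect of over 35% in size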
# In short: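 Kinetic fluorescence assay: 1nM USP1/UAF1, 15 min compound preincubation, then 150nM Ub-Rho; 480/540 nm.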
# [25] = Primary qHTS for small molecule stabilizers of the endoplasmic reticulum resident proteome: Secreted ER Calcium Modulated Protein (SERCaMP) assay (AID 1508630); also: % is scaled to controls: 0 for no effect and ±100 for the full control effect
# In short: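 GLuc-SERCaMP-expressing SH-SY5Y cells, pretreated 16 h with compound, are challenged with thapsigargin to empty ER calcium stores; after 4 h, coelenterazine is added directly to the medium and luminescence is imaged.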
# [26] = biological target: Rap guanine nucleotide exchange factor 3 (Homo sapiens) (UniProt O95398); assay: Confirmatory qHTS for antagonist of cAMP-regulated guanine nucleotide exchange factor 3 (EPAC1) (AID 1645880);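 also: plate controls were DMSO only for no effect and full effect of the ATA control for full effect; nearly all actives have a fitted effect of over 55% in size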
# Rap guanine nucleotide exchange factor 3 (Homo sapiens), sequence (O95398 whole entry, looked up): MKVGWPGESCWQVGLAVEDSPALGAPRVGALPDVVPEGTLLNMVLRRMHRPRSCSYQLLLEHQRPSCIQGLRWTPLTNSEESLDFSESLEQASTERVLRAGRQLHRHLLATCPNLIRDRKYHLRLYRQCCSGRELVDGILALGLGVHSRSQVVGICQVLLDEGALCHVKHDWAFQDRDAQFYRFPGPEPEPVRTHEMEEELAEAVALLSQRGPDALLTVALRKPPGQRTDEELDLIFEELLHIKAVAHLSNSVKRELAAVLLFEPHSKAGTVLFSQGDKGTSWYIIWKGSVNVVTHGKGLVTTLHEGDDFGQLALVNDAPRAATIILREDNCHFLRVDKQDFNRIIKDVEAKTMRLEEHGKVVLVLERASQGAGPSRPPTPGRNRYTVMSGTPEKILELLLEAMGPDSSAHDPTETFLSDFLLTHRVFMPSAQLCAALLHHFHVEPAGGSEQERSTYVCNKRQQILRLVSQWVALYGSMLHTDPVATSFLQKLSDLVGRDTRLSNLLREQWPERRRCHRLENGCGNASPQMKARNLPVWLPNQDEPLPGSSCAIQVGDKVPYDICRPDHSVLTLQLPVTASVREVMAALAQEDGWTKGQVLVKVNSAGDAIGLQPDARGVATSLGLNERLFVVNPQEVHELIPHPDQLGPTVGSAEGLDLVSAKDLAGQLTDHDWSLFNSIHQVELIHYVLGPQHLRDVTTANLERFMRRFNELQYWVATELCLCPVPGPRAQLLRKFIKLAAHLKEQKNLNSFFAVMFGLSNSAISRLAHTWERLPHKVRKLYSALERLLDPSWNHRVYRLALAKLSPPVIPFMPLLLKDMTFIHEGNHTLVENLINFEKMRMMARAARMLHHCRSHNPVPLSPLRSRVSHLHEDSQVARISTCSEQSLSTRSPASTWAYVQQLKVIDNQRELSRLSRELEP
# In short: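 Nucleotide exchange uses 100 nM EPAC1, 250 nM RAP1B-BODIPY-GDP and 50 uM GDP, with compounds in a concentration-titration series. After 5 min at room temperature, fluorescence (480 nm ex/540 nm em) is read every 5 min for 30 min. Data are normalized to control ATA and DMSO.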
# [27] = biological target: Rap guanine nucleotide exchange factor 3 (Homo sapiens) (UniProt O95398); assay: Confirmatory qHTS for agonist of cAMP-regulated guanine nucleotide exchange factor 3 (EPAC1) (AID 1645881);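 also: EPAC1 catalysed release of BODIPY-GDP from Rap1B seen as fluorescence loss; 100% = effect of cAMP agonist control; nearly all actives have a fitted effect of over 75% in size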
# [28] = biological target: Rap guanine nucleotide exchange factor 4 (Homo sapiens) (UniProt Q8WZA2); assay: Confirmatory qHTS for agonist of cAMP-regulated guanine nucleotide exchange factor 4 (EPAC2) (AID 1645884);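 also: nucleotide exchange releases bodipy-GDP from Rap1 and this lowers its fluorescence; % is scaled to controls: 0 for no effect and ±100 for the full control effect; nearly all actives have a fitted effect of over 65% in size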
# Rap guanine nucleotide exchange factor 4 (Homo sapiens), sequence (Q8WZA2 whole entry, looked up): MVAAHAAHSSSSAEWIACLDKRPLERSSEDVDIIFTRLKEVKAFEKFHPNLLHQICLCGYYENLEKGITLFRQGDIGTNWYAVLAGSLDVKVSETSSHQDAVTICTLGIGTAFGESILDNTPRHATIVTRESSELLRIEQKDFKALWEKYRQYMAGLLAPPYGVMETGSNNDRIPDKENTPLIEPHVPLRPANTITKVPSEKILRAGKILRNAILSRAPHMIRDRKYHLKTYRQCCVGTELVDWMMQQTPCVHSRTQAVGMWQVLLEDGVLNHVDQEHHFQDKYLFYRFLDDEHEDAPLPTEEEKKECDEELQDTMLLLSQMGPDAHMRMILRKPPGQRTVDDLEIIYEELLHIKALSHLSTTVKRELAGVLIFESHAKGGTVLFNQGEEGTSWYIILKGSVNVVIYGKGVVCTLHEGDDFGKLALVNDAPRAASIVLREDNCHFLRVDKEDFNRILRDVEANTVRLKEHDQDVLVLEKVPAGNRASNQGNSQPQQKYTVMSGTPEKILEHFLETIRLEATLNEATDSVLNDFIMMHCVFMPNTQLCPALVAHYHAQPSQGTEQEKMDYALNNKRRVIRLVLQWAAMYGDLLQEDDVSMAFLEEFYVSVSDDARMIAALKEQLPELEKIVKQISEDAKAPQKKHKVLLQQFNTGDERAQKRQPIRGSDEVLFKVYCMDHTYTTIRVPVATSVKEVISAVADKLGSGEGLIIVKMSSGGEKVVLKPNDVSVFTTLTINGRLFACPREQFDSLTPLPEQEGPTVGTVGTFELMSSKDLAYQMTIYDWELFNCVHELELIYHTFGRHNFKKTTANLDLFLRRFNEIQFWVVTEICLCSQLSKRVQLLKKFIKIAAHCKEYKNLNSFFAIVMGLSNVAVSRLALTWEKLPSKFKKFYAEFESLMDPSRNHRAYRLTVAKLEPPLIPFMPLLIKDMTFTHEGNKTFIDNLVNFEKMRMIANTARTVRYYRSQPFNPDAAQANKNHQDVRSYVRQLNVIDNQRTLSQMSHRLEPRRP
# [29] = biological target: Rap guanine nucleotide exchange factor 4 (Homo sapiens) (UniProt Q8WZA2); assay: Confirmatory qHTS for antagonist of cAMP-regulated guanine nucleotide exchange factor 4 (EPAC2) (AID 1645885); also: % is scaled to controls: 0 for no effect and ±100 for the full control effect; nearly all actives have a fitted effect of over 25% in size
# [30] = biological target: Rap guanine nucleotide exchange factor 3 (Homo sapiens) (UniProt O95398); assay: Counterscreen qHTS for antagonist of cAMP-regulated guanine nucleotide exchange factor 3 (EPAC1) (AID 1645888);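 also: fluorescence loss as bound BODIPY-GDP is released from Rap1B; % of control where 0% means no effect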
# In short: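 Rap1B-BODIPY-GDP 250 nM + GDP 50 uM; cpds 7-pt, final 9.74 nM–152 uM (activator mode) or from 7.32 nM upwards (inhibitor mode); RT; FI 480/540 nm at 5 and 30 min, then ± cAMP, reread.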
smiles,measurement,setting,value
Cc1ccc(S(=O)(=O)Nc2cc(C(F)(F)F)ccc2C(=O)Nc2nc(-c3ccccc3)cs2)cc1,outcome,[1],inactive
same,Potency,[2],2.96 µM (active)
same,Potency,[3],inactive
same,Potency,[4],4.17 µM (active)
same,Potency,[5],4.17 µM (active)
same,Potency,[6],inactive
same,Z-AUC,[7],0.58 (inactive)
same,Z-AUC,[7]; measured here: PEO1 parental Z-AUC,0.184
same,Z-AUC,[7]; measured here: PEO4 Z-AUC,-0.358
Cc1cnc(NC(=O)c2cc(S(=O)(=O)N(C)C)ccc2N2CCCC2)s1,Potency,[3],inactive
same,Potency,[8],8.91 µM (active)
same,Potency,[9],inactive
COc1cccc(-c2ccc3ncnc(N(C)Cc4ccco4)c3c2)c1,Potency,[10],> 11.4 µM (inactive)
same,"activity change, negative = inhibition",[11],-18.7% (inactive)
same,Potency,[12],1.26 µM (active)
same,"activity change, negative = inhibition",[13],-8.47% (inactive)
same,"activity, negative = inhibition",[14],-14.9% (inactive)
same,Potency,[15],> 46 µM (inactive)
same,Potency,[16],> 46 µM (inactive)
same,outcome,[17],inactive
same,Potency,[18],inactive
same,Potency,[19],inactive
same,Potency,[20],2 µM (active)
same,"activity change, negative = inhibition",[21]; at 57.5 µM (top of the series),1.9% (inactive)
same,max response,[21]; measured here: cell count channel max response,8.44%
same,max response,[21]; measured here: lipid channel max response,7.63%
same,Potency,[22],2 µM (active)
same,Potency,[23],0.562 µM (active)
same,Potency,[24],inactive
same,Potency,[3],inactive
same,Potency,[25],inactive
same,Potency,[26],inactive
same,outcome,[27],inactive
same,activation,[28],8.39% [at 17.1 µM] (inactive)
same,"activity change, negative = inhibition",[29],-12.8% [at 12.7 µM] (inactive)
same,outcome,[30],inactive
COc1ccc(-c2ccc3ncnc(NCC4CCCO4)c3c2)cc1OC (configuration not stated),Potency,[3],inactive
